Laboratory results from ChEMBL document CHEMBL3988442, “University of Dundee, Small-Polar-MMV Screening Library” (2021).
Among all 53,000 compounds or so, about 900 (1.7%) showed an effect of 50% or more. Many of the other results were omitted from the sample, so strong results are more common in it than they were.

system: Mycobacterium tuberculosis; test: Cornell - Phenotypic assay to identify agents that inhibit growth of Mycobacterium tuberculosis; type: functional; parameters: scale not given: direction of the effect not stated beside the values; conditions: 10 mM as filed; unlikely as a test dose

Row | SMILES | Percent Effect
1 | Cn1nc(C2CN(S(C)(=O)=O)C2)c2nccnc21 | -1.799%
2 | O=C(Nc1ccccc1)[C@H]1C[C@@H]2CN(Cc3cccnc3)C[C@H]1O2 | 15.91%
3 | O=S(=O)(NC1CCC2(CC1)OCCO2)c1ccccc1Br | 9.266%
4 | CS(=O)(=O)NC[C@H]1OC[C@H]2CN(CCc3ccccc3)CC[C@H]21.O=C(O)C(F)(F)F | 1.676%
5 | O=C(O)COc1ccccc1CN1CCCC1c1ccncn1 (stereo not drawn) | -19.71%
6 | O=C(NCC(O)c1ccsc1)c1sccc1OC(F)F (stereo not drawn) | 14.09%
7 | CC(C)c1nn(C)c(N(C)C)c1CNC1CCN(CC2CC2)CC1 | 58.14%
8 | Cc1cccc(NS(=O)(=O)c2cnn(C)c2)c1C#N | -1.344%
9 | CN(C)[C@@H]1CN(Cc2ccc(O)cc2)C[C@H]1c1cn(C)c2ccccc12.Cl | -25.68%
10 | Cc1cc(C)n(C2CN(Cc3ccccn3)C2)n1 | -9.481%
11 | COc1c(C)cnc(CN(C)C(=O)c2cccc(NC(N)=O)c2)c1C | 25.72%
12 | Cc1nccc(-c2cccc(NCC(=O)N3CCOCC3)c2)n1 | 9.914%
13 | CCn1nnc(NCc2ccc(-c3ccc(Br)cc3)o2)n1 | 69.94%
14 | CCOc1ccc(NC(=O)c2oc(CC)cc2C)cc1CO | 34.25%
15 | COCCN(C)C(C(=O)O)c1ccc(Cl)c(F)c1 (stereo not drawn) | -23.65%
16 | Cc1cc(NC(=O)C(c2cccc(F)c2)N2CCOCC2)sn1 (stereo not drawn) | -15.26%
17 | O=C(O)c1coc(COc2cccc(F)c2)n1 | 15.94%
18 | CC(C)c1noc(CN(Cc2ccc(F)cc2)C2CC2)n1 | -14.54%
19 | CCOc1cccc(COC(=O)c2ccc(F)cn2)n1 | 26.62%
20 | CC(=O)Nc1nc(C2CCN(CC(N)=O)CC2)cs1 | 1.083%
21 | Cc1csc(C(Cc2ccsc2)NC(=O)CN(C)Cc2ccccn2)n1.Cl (stereo not drawn) | 68.23%
22 | CN(C)C(=O)N1C[C@@H]2CC[C@H](C1)N(C(=O)c1c(Cl)cccc1Cl)C2 | 3.535%
23 | COc1ccccc1CN(CCCn1ccnc1)CC1CCOC1.O=C(O)CC(O)(CC(=O)O)C(=O)O (stereo not drawn) | 1.044%
24 | Cn1cc(-c2csc(N3CCCCCC3)n2)cn1 | 18.17%
25 | CCCN(CCO)S(=O)(=O)c1ccc2[nH]c(=O)[nH]c2c1 | 11.31%
26 | Cc1ccccc1CNC(=O)CNc1ccc(OC2CCOC2)cc1 (stereo not drawn) | 74.57%
27 | Cc1ccc(C(=O)N2CCSCC2)cc1NC(C)C | 8.4%
28 | COC(=O)COn1c(SCC(=O)OC)nc2ccccc2c1=O | 102.5%
